{"source": "paper PMC11574364", "experiment_in_all_cases": "protein domain microarray probed with biotinylated miRNA; Domain array: 20 mM Tris-HCl pH 7.4, 200 mM KCl, 0.2 mM EDTA, 0.05% NP40, 2 ug/ul heparin, overnight 4 C. ORF array: PBS pH 7.0 with RNase inhibitor, 100 ng RNA; high values mean tight binding", "conditions_in_all_cases": "ssRNA", "key": {"[1]": {"molecular_target": "RBM8A (Homo sapiens, UniProt Q9Y5S9)"}, "[2]": {"molecular_target": "T1, PGC-1 alpha (Homo sapiens, UniProt Q9UBK2)", "T1 sequence": "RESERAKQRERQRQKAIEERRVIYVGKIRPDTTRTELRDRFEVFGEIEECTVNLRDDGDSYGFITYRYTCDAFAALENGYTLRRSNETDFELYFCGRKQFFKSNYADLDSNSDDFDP"}, "[3]": {"molecular_target": "T2, NOVA1(3) (Homo sapiens, UniProt P51513)", "T2 sequence": "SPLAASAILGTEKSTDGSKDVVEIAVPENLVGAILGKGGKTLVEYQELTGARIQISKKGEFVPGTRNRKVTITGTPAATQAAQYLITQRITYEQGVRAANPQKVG"}, "[4]": {"molecular_target": "T3, SFRS2 (Homo sapiens, UniProt Q01130)", "T3 sequence": "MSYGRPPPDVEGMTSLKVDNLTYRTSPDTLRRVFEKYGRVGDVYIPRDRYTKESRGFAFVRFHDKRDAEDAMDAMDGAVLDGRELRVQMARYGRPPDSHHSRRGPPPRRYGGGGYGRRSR"}, "[5]": {"molecular_target": "T4, STRBP(2) (Homo sapiens, UniProt Q96SI9)", "T4 sequence": "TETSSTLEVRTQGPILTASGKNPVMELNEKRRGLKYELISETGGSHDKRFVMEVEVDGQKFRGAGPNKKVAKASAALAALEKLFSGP"}, "[6]": {"molecular_target": "T5, KHDRBS3 (Homo sapiens, UniProt O75525)", "T5 sequence": "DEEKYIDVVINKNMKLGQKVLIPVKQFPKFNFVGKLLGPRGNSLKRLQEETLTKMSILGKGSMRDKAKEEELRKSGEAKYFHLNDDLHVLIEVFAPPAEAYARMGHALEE"}, "[7]": {"molecular_target": "T6, PGC-1 beta (Homo sapiens, UniProt Q86YN6)", "T6 sequence": "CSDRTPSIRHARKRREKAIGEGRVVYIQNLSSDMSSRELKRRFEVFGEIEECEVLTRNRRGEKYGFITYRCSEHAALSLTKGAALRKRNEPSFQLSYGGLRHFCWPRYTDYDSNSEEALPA"}, "[8]": {"molecular_target": "hnRNP E2(3) (Homo sapiens, UniProt Q15366)", "sequence (Q15366 269-365)": "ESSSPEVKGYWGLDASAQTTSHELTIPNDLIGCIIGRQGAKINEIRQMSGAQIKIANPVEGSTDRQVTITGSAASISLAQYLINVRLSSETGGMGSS"}, "[9]": {"molecular_target": "T7, RBM12(1-2) (Homo sapiens, UniProt Q9NTZ6)", "T7 sequence": "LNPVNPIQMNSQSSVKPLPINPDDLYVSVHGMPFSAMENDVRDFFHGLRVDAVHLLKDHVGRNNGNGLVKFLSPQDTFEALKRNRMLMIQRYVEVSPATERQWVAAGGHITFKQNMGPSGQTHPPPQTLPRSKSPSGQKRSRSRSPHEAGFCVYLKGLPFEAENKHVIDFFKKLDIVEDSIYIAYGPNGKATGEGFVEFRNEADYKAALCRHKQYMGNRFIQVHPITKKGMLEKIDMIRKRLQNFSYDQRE"}, "[10]": {"molecular_target": "RBMY1F (Homo sapiens, UniProt Q15415)", "sequence (Q15415 1-110)": "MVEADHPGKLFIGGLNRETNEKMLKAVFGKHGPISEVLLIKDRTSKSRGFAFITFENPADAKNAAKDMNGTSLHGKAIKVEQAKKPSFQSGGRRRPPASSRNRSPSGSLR"}}, "data": [{"sequence": "AGAGGUAGUAGGUUGCAUAGUU", "values": [{"measurement": "binding signal", "setting": "[1]", "result": "530 ± 30.3", "unit": "fluorescence intensity"}, {"measurement": "binding signal", "setting": "[2]", "result": "50.4 ± 6.92", "unit": "fluorescence intensity"}, {"measurement": "binding signal", "setting": "[3]", "result": "1990 ± 38.5", "unit": "fluorescence intensity"}, {"measurement": "binding signal", "setting": "[4]", "result": "1507 ± 5.18", "unit": "fluorescence intensity"}, {"measurement": "binding signal", "setting": "[5]", "result": "38.5 ± 2.51", "unit": "fluorescence intensity"}, {"measurement": "binding signal", "setting": "[6]", "result": "26.3 ± 5.34", "unit": "fluorescence intensity"}, {"measurement": "binding signal", "setting": "[7]", "result": "196 ± 13.5", "unit": "fluorescence intensity"}, {"measurement": "binding signal", "setting": "[8]", "result": "21.7 ± 1.28", "unit": "fluorescence intensity"}, {"measurement": "binding signal", "setting": "[9]", "result": "1270 ± 68.8", "unit": "fluorescence intensity"}, {"measurement": "binding signal", "setting": "[10]", "result": "2241 ± 17.4", "unit": "fluorescence intensity"}]}, {"sequence": "UGAGGUAGUAGGUUGUAUGGUU", "values": [{"measurement": "binding signal", "setting": "[1]", "result": "462 ± 23.2", "unit": "fluorescence intensity"}, {"measurement": "binding signal", "setting": "[2]", "result": "61.6 ± 8.6", "unit": "fluorescence intensity"}, {"measurement": "binding signal", "setting": "[3]", "result": "111 ± 7.91", "unit": "fluorescence intensity"}, {"measurement": "binding signal", "setting": "[4]", "result": "1110 ± 31.5", "unit": "fluorescence intensity"}, {"measurement": "binding signal", "setting": "[5]", "result": "56.6 ± 5.37", "unit": "fluorescence intensity"}, {"measurement": "binding signal", "setting": "[6]", "result": "22.9 ± 1.58", "unit": "fluorescence intensity"}, {"measurement": "binding signal", "setting": "[7]", "result": "260 ± 19.3", "unit": "fluorescence intensity"}, {"measurement": "binding signal", "setting": "[8]", "result": "20.2 ± 0.297", "unit": "fluorescence intensity"}, {"measurement": "binding signal", "setting": "[9]", "result": "1230 ± 64.3", "unit": "fluorescence intensity"}, {"measurement": "binding signal", "setting": "[10]", "result": "1430 ± 254", "unit": "fluorescence intensity"}]}, {"sequence": "UGAGGUAGUAGGUUGUGUGGUU", "values": [{"measurement": "binding signal", "setting": "[1]", "result": "492 ± 15.8", "unit": "fluorescence intensity"}, {"measurement": "binding signal", "setting": "[2]", "result": "72.3 ± 6.39", "unit": "fluorescence intensity"}, {"measurement": "binding signal", "setting": "[3]", "result": "202.3 ± 0.523", "unit": "fluorescence intensity"}, {"measurement": "binding signal", "setting": "[4]", "result": "1219 ± 7.53", "unit": "fluorescence intensity"}, {"measurement": "binding signal", "setting": "[5]", "result": "83.8 ± 5.54", "unit": "fluorescence intensity"}, {"measurement": "binding signal", "setting": "[6]", "result": "28.2 ± 0.368", "unit": "fluorescence intensity"}, {"measurement": "binding signal", "setting": "[7]", "result": "385 ± 12.8", "unit": "fluorescence intensity"}, {"measurement": "binding signal", "setting": "[8]", "result": "20.3 ± 0.735", "unit": "fluorescence intensity"}, {"measurement": "binding signal", "setting": "[9]", "result": "1210 ± 36.7", "unit": "fluorescence intensity"}, {"measurement": "binding signal", "setting": "[10]", "result": "1478 ± 10.7", "unit": "fluorescence intensity"}]}, {"sequence": "UGAGGUAGUAGGUUGUAUAGUU", "values": [{"measurement": "binding signal", "setting": "[1]", "result": "23.6 ± 8.27", "unit": "fluorescence intensity"}, {"measurement": "binding signal", "setting": "[3]", "result": "39 ± 1.15", "unit": "fluorescence intensity"}, {"measurement": "binding signal", "setting": "[4]", "result": "464 ± 35", "unit": "fluorescence intensity"}, {"measurement": "binding signal", "setting": "[6]", "result": "21.1 ± 1.79", "unit": "fluorescence intensity"}, {"measurement": "binding signal", "setting": "[7]", "result": "45.6 ± 6.99", "unit": "fluorescence intensity"}, {"measurement": "binding signal", "setting": "[8]", "result": "23.4 ± 0.594", "unit": "fluorescence intensity"}, {"measurement": "binding signal", "setting": "[9]", "result": "321 ± 62.5", "unit": "fluorescence intensity"}, {"measurement": "binding signal", "setting": "[10]", "result": "1000 ± 19", "unit": "fluorescence intensity"}]}, {"sequence": "UAGCUUAUCAGACUGAUGUUGA", "values": [{"measurement": "binding signal", "setting": "[3]", "result": "126.9 ± 0.87", "unit": "fluorescence intensity"}, {"measurement": "binding signal", "setting": "[4]", "result": "480 ± 21.9", "unit": "fluorescence intensity"}, {"measurement": "binding signal", "setting": "[8]", "result": "20.9 ± 1.85", "unit": "fluorescence intensity"}, {"measurement": "binding signal", "setting": "[9]", "result": "271 ± 62.1", "unit": "fluorescence intensity"}, {"measurement": "binding signal", "setting": "[10]", "result": "865 ± 36.1", "unit": "fluorescence intensity"}]}, {"sequence": "CAGUGCAAUGAUGAAAGGGCAU", "values": [{"measurement": "binding signal", "setting": "[1]", "result": "194 ± 11.7", "unit": "fluorescence intensity"}, {"measurement": "binding signal", "setting": "[2]", "result": "52.5 ± 18.4", "unit": "fluorescence intensity"}, {"measurement": "binding signal", "setting": "[3]", "result": "735.5 ± 6.54", "unit": "fluorescence intensity"}, {"measurement": "binding signal", "setting": "[4]", "result": "1100 ± 38.7", "unit": "fluorescence intensity"}, {"measurement": "binding signal", "setting": "[6]", "result": "23.5 ± 3.87", "unit": "fluorescence intensity"}, {"measurement": "binding signal", "setting": "[7]", "result": "78.9 ± 4.49", "unit": "fluorescence intensity"}, {"measurement": "binding signal", "setting": "[8]", "result": "21.9 ± 0.262", "unit": "fluorescence intensity"}, {"measurement": "binding signal", "setting": "[9]", "result": "873 ± 45.6", "unit": "fluorescence intensity"}, {"measurement": "binding signal", "setting": "[10]", "result": "1404 ± 5.42", "unit": "fluorescence intensity"}]}]}
